# Of roughly 7,900 targets only a part is listed; those with a hit were picked by preference. About 0.6% of all pairs of compound and target were hits. Unmarked numbers belong to inactive results.
# How the values were obtained:
# Assay in all cases: log2 fold change, soluble protein after heating vs DMSO (PISA); higher = thermal stabilisation; K562 cells, 10 uM, 30 min; active = over 0.2 and 3.5 SD of the protein, either way, in both replicates (recomputed)
# [1] = compound: CC1=C(C=C(C=C1)NC(=O)C2=CC(=CC=C2)C(C)(C)C#N)NC3=CC4=C(C=C3)N=CN(C4=O)C
# Method in brief: (§1)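 Thermal stability values are relative to control samples and come from duplicates. They are expressed as log2 fold changes. For measurement, K562 cells (2×10^6 cells/mL) received 10 μM compound for 30 min, and aliquots were heated for 3 min over 48°C-58°C, pooled, and extracted at 4°C in PBS with 0.5% NP-40. Soluble protein, the supernatant after 21,000xg for 90 min, was quantified by TMTpro 16plex LC-MS/MS with equalised channel sums.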
# [2] = compound: CC1=CC=C(C=C1)SC2=C3C=C(SC3=CN=C2)C(=O)N
# Method in brief: as §1
# [3] = compound: CCCS(=O)(=O)Nc1ccc(F)c(C(=O)c2c[nH]c3ncc(Cl)cc23)c1F
# Method in brief: as §1
# [4] = compound: CCN(CC)Cc1ccc2cc(COC(=O)Nc3ccc(C(=O)NO)cc3)ccc2c1 [givinostat]
# Method in brief: as §1
# [5] = compound: CC[C@@H]1C(=O)N(C)c2cnc(Nc3ccc(C(=O)N[C@H]4CC[C@H](N5CCN(CC6CC6)CC5)CC4)cc3OC)nc2N1C(C)C [volasertib]
# Method in brief: as §1
# [6] = compound: CCn1c(C(=O)N(C2CC2)C2CC2)cc2c3c(ncn3C)c(Nc3cc(C)n(C)n3)nc21
# Method in brief: as §1
# [7] = compound: CC1=C(C=C(C=C1)NC(=O)C2=CC(=CC=C2)N(C)C)NC(=O)C3=CC=C(C=C3)O
# Method in brief: as §1
# [8] = compound: CC1=NC(=CC=C1)C2=C(N=C(N2)C(C)(C)C)C3=CC4=NC=CN=C4C=C3
# Method in brief: as §1
# [9] = compound: CCCCN(Cc1ccc(C(=O)NO)cc1)C(=O)Nc1ccccc1 [Nexturastat A]
# Method in brief: as §1
# [10] = compound: CCCc1cc(C)[nH]c(=O)c1CNC(=O)c1cc(-c2ccnc(N3CCN(C)CC3)c2)cc2c1cnn2C(C)C
# Method in brief: as §1
# [11] = compound: CCN(CCCOc1ccc2c(Nc3cc(CC(=O)Nc4cccc(F)c4)[nH]n3)ncnc2c1)CCOP(=O)(O)O [barasertib]
# Method in brief: as §1
# [12] = compound: CC[C@@H]1C(=O)N(C)c2cnc(Nc3ccc(C(=O)NC4CCN(C)CC4)cc3OC)nc2N1C1CCCC1
# Method in brief: as §1
# [13] = compound: CC[C@H](C)N1C=C(C2=C(C=C(C=C21)C3=CN=C(C=C3)N4CCNCC4)C(=O)NCC5=C(C=C(NC5=O)C)C)C
# Method in brief: as §1
# [14] = compound: CC[C@H](C)[C@@H](C(=O)N[C@@H]([C@@H](C)O)C(=O)N[C@@H](CC(C)C)C(=O)[C@]1(CO1)C)NC(=O)[C@H]([C@@H](C)CC)N(C)C(=O)C [epoxomicin]
# Method in brief: as §1
# [15] = compound: CCn1cc(-c2ccnc3[nH]c(-c4cccc(CN(C)C)c4)cc23)c(-c2ccc(NC(=O)N(C)C)cc2)n1
# Method in brief: as §1
# [16] = compound: CN(CCOC1=CC=C(C=C1)C[C@H]2C(=O)NC(=O)S2)C3=CC=CC=N3 (racemic) [rosiglitazone]
# Method in brief: as §1
# [17] = compound: CN1CCC(CNc2ccc3ncc(-c4cccc(OC(F)(F)F)c4)n3n2)CC1
# Method in brief: as §1
# [18] = compound: CCCS(=O)(=O)Nc1ccc(F)c(C(=O)c2c[nH]c3ncc(-c4ccc(Cl)cc4)cc23)c1F [vemurafenib]
# Method in brief: as §1
# [19] = compound: CN(C)CC(=O)Nc1ccc2[nH]c(=O)c3ccccc3c2c1
# Method in brief: as §1
# [20] = compound: CN1C2=C(C3=C1C(=O)N(N=C3)CC4=CC(=CC=C4)N)SC(=C2)S(=O)C
# Method in brief: as §1
# Chain of UniProt Q8IUR7 (Q8IUR7 whole entry, looked up): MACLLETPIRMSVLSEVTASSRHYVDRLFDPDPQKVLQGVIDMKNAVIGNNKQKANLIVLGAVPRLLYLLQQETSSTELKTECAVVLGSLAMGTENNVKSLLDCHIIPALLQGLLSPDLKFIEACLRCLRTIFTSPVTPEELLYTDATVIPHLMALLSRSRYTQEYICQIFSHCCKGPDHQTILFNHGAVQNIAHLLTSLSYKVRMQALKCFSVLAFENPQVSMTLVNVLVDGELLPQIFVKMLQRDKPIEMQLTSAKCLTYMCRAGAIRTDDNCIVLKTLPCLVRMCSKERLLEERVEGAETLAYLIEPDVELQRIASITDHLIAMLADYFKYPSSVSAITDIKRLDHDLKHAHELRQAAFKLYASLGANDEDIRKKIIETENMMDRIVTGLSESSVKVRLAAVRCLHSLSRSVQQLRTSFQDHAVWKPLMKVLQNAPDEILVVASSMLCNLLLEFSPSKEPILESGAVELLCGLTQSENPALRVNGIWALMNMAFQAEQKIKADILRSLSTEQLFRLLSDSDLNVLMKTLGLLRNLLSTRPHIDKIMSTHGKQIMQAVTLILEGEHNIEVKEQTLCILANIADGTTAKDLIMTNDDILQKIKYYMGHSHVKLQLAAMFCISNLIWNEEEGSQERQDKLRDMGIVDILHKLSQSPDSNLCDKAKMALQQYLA
# Chain of UniProt P53367 (P53367 whole entry, looked up): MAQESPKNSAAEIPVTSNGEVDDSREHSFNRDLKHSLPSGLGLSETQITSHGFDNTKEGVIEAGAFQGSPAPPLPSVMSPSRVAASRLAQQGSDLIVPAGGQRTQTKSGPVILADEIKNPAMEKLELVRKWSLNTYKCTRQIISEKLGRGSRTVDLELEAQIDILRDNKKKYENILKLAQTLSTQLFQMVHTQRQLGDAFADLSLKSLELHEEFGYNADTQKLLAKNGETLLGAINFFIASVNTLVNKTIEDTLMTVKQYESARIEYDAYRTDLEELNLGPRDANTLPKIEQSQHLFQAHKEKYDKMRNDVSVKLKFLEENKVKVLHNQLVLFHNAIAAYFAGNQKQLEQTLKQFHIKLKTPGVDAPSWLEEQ
# Chain of UniProt P78363 (P78363 whole entry, looked up): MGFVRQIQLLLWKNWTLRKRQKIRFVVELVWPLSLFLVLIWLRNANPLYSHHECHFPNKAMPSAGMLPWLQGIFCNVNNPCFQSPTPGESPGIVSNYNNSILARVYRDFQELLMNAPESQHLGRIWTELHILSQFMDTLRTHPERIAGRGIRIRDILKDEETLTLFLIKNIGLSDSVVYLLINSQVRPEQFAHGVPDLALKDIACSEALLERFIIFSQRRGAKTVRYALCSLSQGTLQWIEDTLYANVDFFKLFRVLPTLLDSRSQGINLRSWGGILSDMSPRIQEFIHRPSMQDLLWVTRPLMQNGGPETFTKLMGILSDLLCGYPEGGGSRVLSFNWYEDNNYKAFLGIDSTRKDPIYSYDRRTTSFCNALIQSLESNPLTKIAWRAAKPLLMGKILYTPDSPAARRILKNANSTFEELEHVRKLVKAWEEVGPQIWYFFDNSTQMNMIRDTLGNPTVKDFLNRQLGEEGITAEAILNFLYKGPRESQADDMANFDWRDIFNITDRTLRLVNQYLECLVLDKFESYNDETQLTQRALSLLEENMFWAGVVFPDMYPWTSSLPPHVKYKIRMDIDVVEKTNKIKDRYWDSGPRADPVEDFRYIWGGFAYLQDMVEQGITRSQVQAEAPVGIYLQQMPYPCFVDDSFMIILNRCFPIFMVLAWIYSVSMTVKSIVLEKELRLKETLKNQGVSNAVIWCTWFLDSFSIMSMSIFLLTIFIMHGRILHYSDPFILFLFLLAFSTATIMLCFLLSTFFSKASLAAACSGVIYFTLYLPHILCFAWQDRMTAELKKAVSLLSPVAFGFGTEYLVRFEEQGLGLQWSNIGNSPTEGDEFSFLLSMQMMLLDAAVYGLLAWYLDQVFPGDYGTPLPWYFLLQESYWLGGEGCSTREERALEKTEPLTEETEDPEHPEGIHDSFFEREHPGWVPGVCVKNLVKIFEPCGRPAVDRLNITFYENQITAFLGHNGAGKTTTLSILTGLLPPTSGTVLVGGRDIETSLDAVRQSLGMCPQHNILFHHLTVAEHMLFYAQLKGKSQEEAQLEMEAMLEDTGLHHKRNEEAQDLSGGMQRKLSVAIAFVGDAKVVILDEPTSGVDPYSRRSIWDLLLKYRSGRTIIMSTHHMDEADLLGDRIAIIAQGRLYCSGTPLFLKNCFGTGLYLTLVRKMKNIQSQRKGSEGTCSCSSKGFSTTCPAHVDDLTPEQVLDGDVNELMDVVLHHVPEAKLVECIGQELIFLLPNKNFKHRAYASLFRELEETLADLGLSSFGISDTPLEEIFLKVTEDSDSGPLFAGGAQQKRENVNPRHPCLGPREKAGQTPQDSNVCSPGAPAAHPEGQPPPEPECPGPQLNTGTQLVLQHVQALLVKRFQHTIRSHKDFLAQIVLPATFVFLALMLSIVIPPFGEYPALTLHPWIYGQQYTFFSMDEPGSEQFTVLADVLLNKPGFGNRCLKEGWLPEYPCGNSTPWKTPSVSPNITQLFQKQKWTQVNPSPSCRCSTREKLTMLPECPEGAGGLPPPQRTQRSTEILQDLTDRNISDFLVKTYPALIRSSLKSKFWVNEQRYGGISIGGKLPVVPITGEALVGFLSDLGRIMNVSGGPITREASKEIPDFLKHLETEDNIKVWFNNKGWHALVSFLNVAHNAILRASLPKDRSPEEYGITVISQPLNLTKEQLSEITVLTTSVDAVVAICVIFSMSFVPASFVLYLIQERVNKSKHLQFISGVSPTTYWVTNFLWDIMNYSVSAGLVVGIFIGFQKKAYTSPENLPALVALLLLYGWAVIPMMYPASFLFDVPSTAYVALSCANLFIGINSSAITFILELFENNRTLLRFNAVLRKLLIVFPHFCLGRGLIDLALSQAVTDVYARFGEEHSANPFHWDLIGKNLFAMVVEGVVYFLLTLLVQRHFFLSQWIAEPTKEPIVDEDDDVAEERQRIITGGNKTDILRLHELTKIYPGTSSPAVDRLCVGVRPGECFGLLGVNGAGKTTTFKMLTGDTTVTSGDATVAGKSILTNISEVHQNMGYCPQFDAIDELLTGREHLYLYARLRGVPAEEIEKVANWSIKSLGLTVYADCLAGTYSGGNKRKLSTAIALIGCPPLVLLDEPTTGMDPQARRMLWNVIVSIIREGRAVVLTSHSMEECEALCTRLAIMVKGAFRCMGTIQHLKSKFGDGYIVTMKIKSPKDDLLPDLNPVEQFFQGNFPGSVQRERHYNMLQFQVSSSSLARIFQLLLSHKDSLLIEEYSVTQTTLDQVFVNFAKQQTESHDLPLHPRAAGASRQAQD
# Chain of UniProt Q9HCU9 (Q9HCU9 whole entry, looked up): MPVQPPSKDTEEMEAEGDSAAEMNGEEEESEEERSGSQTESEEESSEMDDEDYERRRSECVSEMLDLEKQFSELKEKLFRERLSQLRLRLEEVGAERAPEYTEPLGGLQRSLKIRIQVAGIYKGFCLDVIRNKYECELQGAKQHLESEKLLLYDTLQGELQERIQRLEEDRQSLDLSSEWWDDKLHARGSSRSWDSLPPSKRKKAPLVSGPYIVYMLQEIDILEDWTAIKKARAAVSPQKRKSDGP
# Chain of UniProt P42331 (P42331 whole entry, looked up): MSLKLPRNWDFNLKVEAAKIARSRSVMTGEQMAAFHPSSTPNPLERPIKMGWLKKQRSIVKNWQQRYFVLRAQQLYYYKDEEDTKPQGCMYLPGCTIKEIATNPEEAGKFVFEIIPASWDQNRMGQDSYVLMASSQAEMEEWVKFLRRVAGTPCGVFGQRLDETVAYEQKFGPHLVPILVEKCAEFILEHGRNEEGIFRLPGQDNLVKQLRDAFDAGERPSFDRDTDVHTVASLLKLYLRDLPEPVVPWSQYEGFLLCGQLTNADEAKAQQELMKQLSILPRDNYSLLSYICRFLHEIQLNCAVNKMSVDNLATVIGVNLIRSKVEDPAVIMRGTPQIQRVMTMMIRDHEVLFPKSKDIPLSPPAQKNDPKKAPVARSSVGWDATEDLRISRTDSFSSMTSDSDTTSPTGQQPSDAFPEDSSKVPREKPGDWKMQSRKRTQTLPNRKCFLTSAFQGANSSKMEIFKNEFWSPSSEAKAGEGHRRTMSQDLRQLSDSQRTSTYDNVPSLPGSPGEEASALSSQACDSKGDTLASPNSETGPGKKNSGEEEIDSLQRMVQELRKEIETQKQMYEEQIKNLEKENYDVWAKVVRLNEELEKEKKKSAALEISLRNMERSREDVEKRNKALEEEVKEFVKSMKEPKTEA
# Chain of UniProt Q13825 (Q13825 whole entry, looked up): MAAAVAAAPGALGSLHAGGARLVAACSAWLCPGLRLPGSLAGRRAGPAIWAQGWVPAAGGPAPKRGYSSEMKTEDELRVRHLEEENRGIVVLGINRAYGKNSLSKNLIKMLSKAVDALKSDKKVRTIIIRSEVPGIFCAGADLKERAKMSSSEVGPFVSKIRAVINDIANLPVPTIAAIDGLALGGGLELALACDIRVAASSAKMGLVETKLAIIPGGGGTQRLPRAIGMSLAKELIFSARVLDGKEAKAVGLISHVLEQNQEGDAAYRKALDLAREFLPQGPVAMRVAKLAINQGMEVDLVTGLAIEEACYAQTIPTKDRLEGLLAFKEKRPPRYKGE
# Chain of UniProt Q9H7T9 (Q9H7T9 whole entry, looked up): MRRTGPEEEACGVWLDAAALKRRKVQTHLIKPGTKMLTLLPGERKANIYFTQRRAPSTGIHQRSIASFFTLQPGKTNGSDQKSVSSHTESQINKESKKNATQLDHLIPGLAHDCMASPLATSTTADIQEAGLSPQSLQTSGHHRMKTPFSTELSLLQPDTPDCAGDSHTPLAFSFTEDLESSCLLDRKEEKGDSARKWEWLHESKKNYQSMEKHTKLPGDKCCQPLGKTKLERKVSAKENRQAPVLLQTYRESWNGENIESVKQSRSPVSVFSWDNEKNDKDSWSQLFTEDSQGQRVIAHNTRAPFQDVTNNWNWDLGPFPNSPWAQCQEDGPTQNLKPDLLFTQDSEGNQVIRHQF
Target,log2 fold change [1],log2 fold change [2],log2 fold change [3],log2 fold change [4],log2 fold change [5],log2 fold change [6],log2 fold change [7],log2 fold change [8],log2 fold change [9],log2 fold change [10],log2 fold change [11],log2 fold change [12],log2 fold change [13],log2 fold change [14],log2 fold change [15],log2 fold change [16],log2 fold change [17],log2 fold change [18],log2 fold change [19],log2 fold change [20]
AKNA (UniProt Q7Z591),0.079,-0.047,-0.02,0.177,0.015,0.054,,,,,,,,,,,,,,
ABCA4 (UniProt P78363),-0.145,,,0.23,,-0.172,-0.068,-0.168,0.576 (active),0.033,0.015,0.117,-0.202,-0.046,-0.163,0.015,-0.087,,,
ATRN (UniProt O75882),0.037,-0.034,0.054,0.026,-0.094,-0.1,,-0.061,-0.135,-0.003,-0.09,0.029,-0.019,0.063,0.004,-0.096,0.121,-0.026,-0.01,0.095
ATXN7L3 isoform 2 (UniProt Q14CW9),0.013,,,-0.046,,0.036,-0.017,-0.09,,0.137,-0.042,-0.042,-0.166,,,-0.2,,,,
BAP18 isoform 3 (UniProt Q8IXM2),,,,0.025,,-0.028,,,,0.005,,,,,0.028,,0.2,,,
ALG14 (UniProt Q96F25),,0.045,0.052,0.03,0.11,-0.014,-0.13,0.068,-0.479,-0.131,0.03,0.2,-0.077,0.382,-0.215,0.016,0.443,-0.053,0.062,-0.124
BRAF (UniProt P15056),0.15,0.02,0.144,-0.031,-0.097,0.008,,-0.01,-0.053,-0.049,0.022,0,0.043,0.04,0.029,0.034,-0.07,0.148,0.036,-0.039
ANGEL1 (UniProt Q9UNK9),,,,,,,-0.121,0.591 (active),,,0.033,,,,,-0.008,,-0.079,0.038,
ADD2 isoform 9 (UniProt P35612),0.191,-0.067,-0.114,,-0.1,,0.065,,,0.079,0.047,,,,,0.196,,,,
ARHGAP25 isoform 4 (UniProt P42331),,,,0.307,,-0.103,,,0.078,-0.052,-0.018,-0.031,-0.031,0.083,0.072,0.088,-0.221,0.086,0.134,0.127
ACOX3 (UniProt O15254),0.111,-0.192,-0.009,-0.01,0.028,0.011,,-0.011,0.039,0.184,-0.035,-0.346,-0.069,-0.113,,0.044,,0.057,-0.129,
AARSD1 (UniProt Q9BTE6),,0.044,0.206,-0.285,-0.227,-0.046,,0.278,,0.027,0.119,-0.042,-0.121,,,0.085,,,,0.283
ADD1 isoform 4 (UniProt P35611),,,,,,,,0.098,0.024,,0.03,,,-0.431,-0.001,-0.077,0.086,,,
ACTR3B (UniProt Q9P1U1),,-0.05,0.014,0.147,-0.063,0.038,-0.046,0.198,,,,,0.261,,-0.047,,0.048,0.019,-0.05,
ARMC8 isoform 6 (UniProt Q8IUR7),,,,0.075,,-0.196,,,,,-0.021,,0.048,,,-0.004,,0.031,0.016,
AUNIP isoform 2 (UniProt Q9H7T9),0.113,0.101,0.073,0.083,-0.03,0.013,,,,,,,,,,,,0.081,-0.163,-0.031
AUH (UniProt Q13825),,-0.107,0.008,0.279,0.486 (active),-0.129,-0.007,0.082,,-0.185,0.096,0.011,,,-0.094,0.021,0.086,0.091,0.128,-0.183
ARFIP1 isoform 2 (UniProt P53367),-0.106,0.051,0.097,0.061,-0.134,-0.102,,0.031,-0.025,0.121,0.019,,0.071,-0.004,0.259,0.088,-0.512 (active),,,-0.124
AFDN isoform 1 (UniProt P55196),0.035,,,0.259,,-0.104,0.083,0.03,-0.164,0.062,-0.045,-0.019,,0.064,-0.075,0.104,0.062,0.342,-0.069,0.111
ACP1 (UniProt P24666),0.007,0.01,-0.047,0.076,-0.102,-0.034,,-0.123,0.001,0.039,0.12,0.084,-0.001,0.03,0.077,0.167,-0.061,0.071,0.12,0.099
BRMS1 (UniProt Q9HCU9),,,,,,,,,0.512 (active),0.137,,-0.034,,-0.018,0.144,,-0.124,,,-0.092
ADAMTS5 (UniProt Q9UNA0),-0.171,,,0.222,,-0.092,-0.022,-0.164,,-0.572,0.02,0.011,-0.211,,-0.16,-0.035,-0.039,-0.095,0.045,-0.018

# Reference: the supplement of paper PMC10849652
